Compounds without any hit were thinned out: in the full panel of roughly 79,000, 15% have a hit. Activity calls are given as the source filed them. Rule as the data show it: active = growth inhibition above about 70%; inactive = the rest.
Experiments:
[1] = NCI Yeast Anticancer Drug Screen. Data for the rad52 strain (AID 147);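 also: 0% = growth of vehicle-treated control cultures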; conditions: S. cerevisiae rad52 mutant growth inhibition, stronger effect = higher value
Outline: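 The repair-mutant yeast strain was incubated with compounds, then growth was read and inhibition derived relative to vehicle.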

[2] = NCI Yeast Anticancer Drug Screen. Data for the wt1 strain (AID 149);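 also: 0% = growth of vehicle-treated wt1 cultures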; conditions: S. cerevisiae wt1 strain (SPY 50644) growth inhibition, stronger effect = higher value
Outline: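 Vehicle-normalised growth inhibition; strain wt1; compound exposure.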

[3] = NCI Yeast Anticancer Drug Screen. Data for the rad50EPP+ strain (AID 151);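 also: 0% = growth of vehicle-treated control cultures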; conditions: S. cerevisiae rad50 mutant strain, stronger effect = higher value
Outline: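 Vehicle-normalised growth inhibition; rad50EPP+ yeast strain, altered in DNA damage repair, compound-treated.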

[4] = NCI Yeast Anticancer Drug Screen. Data for the mgt1 strain (AID 153); conditions: S. cerevisiae mgt1 mutant growth inhibition, stronger effect = higher value
Outline: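 Vehicle-normalized growth inhibition is determined in mgt1 yeast, a strain selected for a defined alteration in DNA repair or cell cycle control.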

[5] = NCI Yeast Anticancer Drug Screen. Data for the rad50 strain (AID 155);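 also: 0% = growth of vehicle-only cultures of the same strain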; conditions: S. cerevisiae rad50 strain growth inhibition, stronger effect = higher value
Outline: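 A DNA repair-deficient yeast mutant serves as the test organism; compound-induced growth inhibition is calculated against vehicle-treated cells.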

[6] = NCI Yeast Anticancer Drug Screen. Data for the mec2-1 strain (AID 157); conditions: S. cerevisiae mec2-1 strain, stronger effect = higher value
Outline: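 Mutant yeast (mec2-1) grown with compound; growth inhibition relative to vehicle control reported.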

[7] = NCI Yeast Anticancer Drug Screen. Data for the rad14 strain (AID 159);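 also: 0% = growth of vehicle-treated control cultures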; conditions: S. cerevisiae rad14 strain growth inhibition, stronger effect = higher value
Outline: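 Vehicle-treated cultures served as the baseline for growth inhibition of a DNA repair-mutant yeast strain exposed to each compound.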

[8] = NCI Yeast Anticancer Drug Screen. Data for the sgs1 mgt1 strain (AID 161);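 also: 0% = growth of cultures given vehicle only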; conditions: S. cerevisiae sgs1 mgt1 strain, stronger effect = higher value
Outline: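 Percent growth inhibition was derived by comparing compound-exposed mutant yeast with vehicle-exposed cultures. The strain carries alterations in DNA damage repair.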

[9] = NCI Yeast Anticancer Drug Screen. Data for the CLN2oe strain (AID 163);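 also: 0% = growth of vehicle-only control cultures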; conditions: S. cerevisiae CLN2oe strain, stronger effect = higher value
Outline: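 Compounds are applied to yeast harbouring a defined cell-cycle control change; reduced growth compared with vehicle-treated controls gives the value.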

[10] = NCI Yeast Anticancer Drug Screen. Data for the cln2 rad14 strain (AID 165);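 also: 0% = growth equal to vehicle treated cultures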; conditions: S. cerevisiae cln2 rad14 strain, stronger effect = higher value
Outline: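 Readout is yeast growth inhibition versus vehicle-treated controls, using a strain with cln2 and rad14 alterations exposed to compound.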

[11] = NCI Yeast Anticancer Drug Screen. Data for the bub3 strain (AID 167); conditions: S. cerevisiae bub3 mutant strain, stronger effect = higher value
Outline: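 Inhibition values come from growth of compound-treated mutant yeast normalised to vehicle-treated controls.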

[12] = NCI Yeast Anticancer Drug Screen. Data for the wt2 strain (AID 169);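 also: 0% = growth of vehicle-treated yeast cultures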; conditions: S. cerevisiae wt2 strain growth inhibition, stronger effect = higher value
Outline: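 Against vehicle-treated controls, the growth of yeast exposed to each compound was compared, and the inhibition was recorded.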

[13] = NCI Yeast Anticancer Drug Screen. Data for the mlh1 strain (AID 171);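 also: 0% = growth of vehicle-treated control cultures of the same strain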; conditions: S. cerevisiae mlh1 strain growth inhibition, stronger effect = higher value
Outline: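 Measured: yeast growth. Reference: vehicle-treated controls. Organism: strain with a defined alteration affecting DNA damage repair or cell cycle control, treated with compound.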

[14] = NCI Yeast Anticancer Drug Screen. Data for the sgs1 strain (AID 173);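 also: 0% = growth of vehicle-only control cultures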; conditions: S. cerevisiae sgs1 mutant, stronger effect = higher value
Outline: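 Each compound was added to cultures of the altered yeast strain. Growth was recorded, and inhibition was derived by comparison with vehicle controls.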

[15] = NCI Yeast Anticancer Drug Screen. Data for the mlh1 rad18 strain (AID 175); conditions: S. cerevisiae mlh1 rad18 strain growth inhibition, stronger effect = higher value
Outline: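 Genetically defined yeast (DNA repair-deficient) exposed to compounds; growth inhibition determined relative to vehicle.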

[16] = NCI Yeast Anticancer Drug Screen. Data for the rad18 strain (AID 177); conditions: S. cerevisiae rad18 mutant growth inhibition, stronger effect = higher value
Outline: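 Vehicle-treated cultures served as the baseline for scoring compound-induced growth inhibition in DNA-repair-mutant yeast.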

[17] = at 5.0 µM (retest, dose inferred, filed as 0.5)
[18] = at 50.0 µM (retest, dose inferred, filed as 5.0)

Measured: growth inhibition

CCC[CH2][Ge]([CH2]CCC)([CH2]CCC)[O]C(=O)C(OC)c1ccccc1 (stereo not drawn)
active: [1]; at 100.0 µM 98% | [2]; at 100.0 µM 97% | [4]; at 100.0 µM 99% | [5]; at 100.0 µM 98% | [6]; at 50.0 µM 75.5% | [6]; at 100.0 µM 98% | [7]; at 100.0 µM 95% | [8]; at 50.0 µM 82.8% | [9]; at 100.0 µM 98% | [11]; at 50.0 µM 76% | [11]; at 100.0 µM 97% | [12]; at 100.0 µM 98% | [13]; at 100.0 µM 98% | [14]; at 33.0 µM 71% | [14]; at 100.0 µM 94% | [15]; at 50.0 µM 78% | [16]; at 33.0 µM 80% | [16]; at 100.0 µM 98%
inactive: [1]; at 1.2 µM 0% | [1]; at 3.7 µM 6% | [1]; at 11.0 µM 25% | [1]; at 33.0 µM 66% | [2]; at 1.2 µM -3% | [2]; at 3.7 µM -6% | [2]; at 11.0 µM -3% | [2]; at 33.0 µM 30% | [3]; at 1.2 µM -2% | [3]; at 3.7 µM 3% | [3]; at 11.0 µM 6% | [3]; at 33.0 µM 16% | [3]; at 100.0 µM 34% | [4]; at 1.2 µM -2% | [4]; at 3.7 µM -1% | [4]; at 11.0 µM 1% | [4]; at 33.0 µM 58% | [5]; at 1.2 µM 2% | [5]; at 3.7 µM 8% | [5]; [17] 60% | [5]; at 11.0 µM -2% | [5]; at 33.0 µM 64% | [5]; [18] 60% | [5]; at 50.0 µM 69.9% | [6]; at 1.2 µM -1% | [6]; at 3.7 µM -1% | [6]; [17] 57% | [6]; at 11.0 µM 7% | [6]; at 33.0 µM 34% | [6]; [18] 57% | [7]; at 1.2 µM -2% | [7]; at 3.7 µM -7% | [7]; at 11.0 µM -10% | [7]; at 33.0 µM 26% | [8]; [17] 59% | [8]; [18] 59% | [9]; at 1.2 µM -6% | [9]; at 3.7 µM 1% | [9]; at 11.0 µM 6% | [9]; at 33.0 µM 41% | [10]; [17] 18% | [10]; [18] 18% | [10]; at 50.0 µM 66.5% | [11]; at 1.2 µM -6% | [11]; at 3.7 µM -4% | [11]; [17] 10% | [11]; at 11.0 µM 12% | [11]; at 33.0 µM 54% | [11]; [18] 10% | [12]; at 1.2 µM -3% | [12]; at 3.7 µM -4% | [12]; at 11.0 µM 0% | [12]; at 33.0 µM 48% | [13]; at 1.2 µM -4% | [13]; at 3.7 µM -5% | [13]; at 11.0 µM -1% | [13]; at 33.0 µM 60% | [14]; at 1.2 µM -1% | [14]; at 3.7 µM 1% | [14]; at 11.0 µM 11% | [15]; [17] 39% | [15]; [18] 39% | [16]; at 1.2 µM 5% | [16]; at 3.7 µM 4% | [16]; at 11.0 µM 22%

From PubChem BioAssay (NCI)
